# According to PubChem BioAssay (NCATS):
# “And” between values parts separate entries of the source, which are not always exact repeats. Equal values may be shown once. Records with an inconclusive call do not appear. Values without a mark were called inactive. The source made the active and inactive calls. Calls follow the shape of the dose curve; as a rule, active = well fitted inhibition curve with a large enough effect; inconclusive = small, poorly fitted or top-dose-only effect; inactive = no such curve, though single readings can be large or run the other way.
# Assay: Tertiary RLuc qRT-PCR qHTS assay for Zika virus inhibitors (AID 1347169); also: nearly all actives have a fitted effect of over 55% in size; as to activity change, negative = inhibition: top concentration of the series differs between compounds
# Details: infected Vero cells, reporter luminescence, 48-72 h; series mostly up to 1.74 µM; activity change, negative = inhibition: at the top concentration
# From the text: Avindra Nath, Ph.D., National Institute of Neurological Disorders and Stroke (NINDS), Bethesda, MD
# Radhakrishnan Padmanabhan, Ph.D., Georgetown University (GU), Washington D.C.
# Zika Virus causes congenital defects, including microcephaly and is associated with Guillain-Barre syndrome, eningoencephalitis and myelitis in infected adult. […] Using a target-based approach, we hope to establish a screening paradigm to uncover novel, cell-active NS2B-NS3 protease (Zika Virus) specific inhibitors from NCATS' collection of small molecules using qHTS.
# Four assay panel was created to identify potential Zika Virus inhibitors. Namely, (1) GU unlinked NS2B-NS3 AMC tagged protease qHTS, (2) GU unlinked NS2B-NS3 Rhodamine tagged protease qHTS, (3) NINDS linked NS2B-NS3 AMC tagged protease qHTS, (4) NINDS linked NS2B-NS3 Rhodamine tagged protease qHTS. Identified inhibitors were re-acquired and tested against secondary confirmatory, orthogonal, and counterscreens to exclude nonspecific inhibition.
# Early Translation Branch (ETB)
# National Center for Advancing Translational Sciences (NCATS), Rockville, MD
# National Institute of Health (NIH), Bethesda, Maryland
# 1536-well recombinant virus ZIKV-RLuc (Cambodian) Assay:
# For a follow-up assay, we adapted a high throughput orthogonal assay in 1536-well plate format to use the recombinant virus ZIKV-RLuc, in Vero cells. Briefly, three microL of Vero cells derived from a green monkey cell line, were dispensed Multidrop Dispenser into a solid bottom white 1,536-well plate at a concentration of 1,000 cells per well. The plate was incubated overnight in a CO2 incubator at 37 degrees C. Compounds were delivered as a 23 nL DMSO solution by Kalypsys pintool transfer. Following compound transfer, 2 microL of ZIKV-RLuc was added at an MOI of 1-2 and incubated in a CO2 incubator for 48-72 hrs at 37 degrees C. After sufficient incubation of infected cells in test plates, live cell Renilla luciferase substrate (Promega) was added. The luminescence signal was measured after 1-1.5 hrs exposure to substrate in ViewLux reader.
# % is scaled to controls: 0 for no effect and ±100 for the full control effect; potency is read from the fitted curve at half-maximal effect.
SMILES,"activity change, negative = inhibition",Potency
CCCCc1nn2c(=O)cc(COC(=O)c3ccc(NC(=O)CCc4ccccc4)cc3)nc2s1,32.7% [at 14.8 µM],–
COC(=O)c1ccccc1NC(=O)CSc1nc(-c2ccccc2)cc(C(F)(F)F)n1,43.5% [at 14.8 µM],–
O=C(O)c1cccc(-c2cc(C(F)(F)F)ccc2Cl)c1,-18.2% [at 45.9 µM],–
CCOC(=O)c1ccccc1NC(=O)CSc1ccc(-c2sc(-c3ccccc3)nc2C)nn1,-3.59%,–
O=C(CNC(=O)c1ccccc1)OC(C(=O)Nc1cc(C(F)(F)F)ccc1Cl)c1ccccc1 (stereo not given),-9.19% [at 5.25 µM],–
CN(Cc1ccc(C(=O)O)cc1)c1ccc(OCc2c(-c3c(Cl)cccc3Cl)noc2C2CC2)nc1C(F)(F)F,–,13.1 µM (active)
CC(C)CN1CC(COc2ccc3ccccc3c2)Oc2ccnc(-c3ccc(OCC(=O)O)cc3)c2C1=O (stereo not given),-28.1% [at 45.9 µM],–
O=C(Nc1ccc(C(=O)OCc2cc(=O)n3c4c(sc3n2)CCCC4)cc1)c1ccc(F)cc1,7.94% [at 14.8 µM],–
O=C(O)COc1ccc(-c2nccc3c2C(=O)N(Cc2cccc(C(F)(F)F)c2)CC(COc2ccc4cnccc4c2)O3)cc1 (stereo not given),-12.5% [at 45.9 µM],–
COC(=O)[C@H](Cc1ccc(OC)cc1)NC(=O)[C@H]1CN(S(=O)(=O)c2ccccc2)CCN1S(=O)(=O)c1ccccc1,-31.6% [at 45.9 µM],–
CC(Oc1ccccc1)C(=O)Nc1ccc(C(=O)OCc2cc(=O)n3nc(C(C)C)sc3n2)cc1 (stereo not given),30.1%,–
O=C(OCC#CCSc1nnc(-c2ccccc2Cl)o1)c1ccc(F)cc1,44.6%,–
CC[C@H](C)[C@H]1O[C@]2(CC[C@@H]1C)C[C@@H]1C[C@@H](C/C=C(\C)[C@@H](O[C@H]3C[C@H](OC)[C@@H](O[C@H]4C[C@H](OC)[C@@H](O)[C@H](C)O4)[C@H](C)O3)[C@@H](C)/C=C/C=C3\CO[C@@H]4[C@H](O)C(C)=C[C@@H](C(=O)O1)[C@]34O)O2,–,41.5 nM (active) and 2.62 µM (active)
O=C(O)c1ccc(-c2ccc(C(F)(F)F)cc2)cc1,-70.9% [at 89.2 µM],–
COC(=O)c1ccc(C(=O)Nc2ccc(-c3nc4cc(NC(=O)c5ccc(C(=O)OC)cc5)ccc4o3)cc2)cc1,-3.86% [at 45.9 µM],–
O=C(O)COc1ccc(-c2nccc3c2C(=O)N(Cc2cccc(C(F)(F)F)c2)CC(COc2cccc(F)c2)O3)cc1 (stereo not given),-7.48% [at 45.9 µM],–
Nc1cc(N)c(N=Nc2ccc(S(=O)(=O)Nc3nccs3)cc2)cc1N=Nc1ccc(S(=O)(=O)Nc2nccs2)cc1,-64.5% [at 45.9 µM],–
O=C(CSc1nnc(-c2cccc([S+](=O)([O-])NC3CCCC3)c2)n1-c1ccccc1)Nc1ccc(C(=O)O)cc1,53.9% [at 5.25 µM],–
O=C(O)Cn1nnc(-c2ccc(OCc3cccc(C(F)(F)F)c3)cc2)n1,56.1% [at 14.8 µM],–
CC1(C(=O)O)NCCc2cc(O)c(O)cc21 (stereo not given),-7% [at 45.9 µM],–

SMILES,"activity change, negative = inhibition",Potency
O=C(O)c1c(-c2ccccc2)oc2ccc(OCc3ccc(Cl)c(Cl)c3)cc12,34.5% [at 14.8 µM],–
O=C(COc1ccccc1C(=O)OCC(=O)Nc1cccc2ccccc12)Nc1ccc(Br)cc1,4.84%,–
O=C(Nc1ccccc1C(=O)OCc1cc(=O)n2nc(C3CC3)sc2n1)c1cccc(Cl)c1,24%,–
CC(C)(O)c1ccccc1CC[C@H](SCC1(CC(=O)O)CC1)c1cccc(/C=C/c2ccc3ccc(Cl)cc3n2)c1,49%,–
Cc1cc(S(=O)(=O)Nc2ccc(C(=O)O)cc2)c(C)c(S(=O)(=O)c2ccc(Cl)cc2)c1,46.1% [at 14.8 µM],–
CCS(=O)(=O)c1cccc(C(=O)Nc2ccc(-c3nc4ccccc4s3)c(O)c2)c1,38.8%,–
O=C(O)c1ccc(-c2cccc(C(F)(F)F)c2)cc1,-42% [at 89.2 µM],–
O=C(O)c1cc(NCc2cc(O)ccc2O)ccc1O,-12.3% [at 45.9 µM],–
Cc1ccc(-c2nnc(Nc3ccc(O)cc3)c3ccccc23)cc1S(=O)(=O)NC(C)(C)CO,47.2% [at 14.8 µM],–
Cc1ccc(OCC(=O)Nc2ccc(C(=O)OCc3cc(=O)n4nc(C5CC5)sc4n3)cc2)cc1,15.7%,–
O=C(OCc1cccc(C(F)(F)F)c1)c1ccc(-c2nnn(Cc3ccc(F)cc3)n2)cc1,99.7%,–
O=C(Nc1ccc(C(=O)Nc2ccc(C(=O)Nc3ccc(S(=O)(=O)O)c4cc(S(=O)(=O)O)cc(S(=O)(=O)O)c34)cc2)cc1)Nc1ccc(C(=O)Nc2ccc(C(=O)Nc3ccc(S(=O)(=O)O)c4cc(S(=O)(=O)O)cc(S(=O)(=O)O)c34)cc2)cc1,–,inactive
O=C(NCc1ccc(Oc2ccccc2)cc1)c1nc(-c2cc(Br)c(O)c(Br)c2)no1,–,8.29 µM (active)
Nc1c(S(=O)(=O)O)cc(Nc2ccc(Nc3nc(Cl)nc(Nc4ccc(S(=O)(=O)O)cc4)n3)c(S(=O)(=O)O)c2)c2c1C(=O)c1ccccc1C2=O,52.1% [at 5.25 µM],–
N#Cc1ccc(OCC2CN(Cc3cccc(C(F)(F)F)c3)C(=O)c3c(ccnc3-c3ccc(OCC(=O)O)cc3)O2)cc1 (stereo not given),20% [at 45.9 µM],–
Cc1c(Cl)cccc1NC(=O)CSc1ncccc1C(=O)Oc1ccccc1Cl,-3.59%,–
O=c1oc2ccccc2cc1-c1nnc(Nc2ccc(Cl)cc2Cl)s1,8.33%,–
C=CC(C)(C)c1[nH]c2ccccc2c1C1=C(O)C(=O)C(c2c[nH]c3c(CC=C(C)C)cccc23)=C(O)C1=O,-4.23% [at 45.9 µM],–
O=C(OCc1cc(=O)n2nc(C3CC3)sc2n1)c1cccc(NC(=O)c2ccccc2Cl)c1,39.7%,–
CCCCc1nn2c(=O)cc(COC(=O)c3cccc(NC(=O)c4cccc(Cl)c4)c3)nc2s1,5.33%,–
